Mtb bLac sens = beta-lactam sensitization of Mtb H37Rv. M. tuberculosis H37Rv growth with meropenem, percent inhibition. inhibition, % at 25 µM. AID 434955. 0.27% of 330,000 active; call rule not given here;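 further: growth measured after seven days incubation then overnight dye step; 0% = bacteria only wells and 100% = bacteria with antibiotic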
Mtb hypoxia inh = reduces hypoxia-regulated biosensor signal in M. tuberculosis. M. tuberculosis hypoxia-regulated fluorescent reporter, fluorescence. fluorescence inhibition, % (no concentration beside the values). 0.1% of 300,000 active; in the data active means fluorescence inhibition mostly above about 23%, no sharp cut-off; inactive means mostly below about 17%
VHR inh abs = blocks human VHR1 dual specificity phosphatase | P51452 | inhibition, % at 13.3 µM | 0.52% of 290,000 active | recombinant VHR phosphatase, pNPP absorbance; in the data active means inhibition above about 50%
Target sequence (P51452 whole entry, looked up): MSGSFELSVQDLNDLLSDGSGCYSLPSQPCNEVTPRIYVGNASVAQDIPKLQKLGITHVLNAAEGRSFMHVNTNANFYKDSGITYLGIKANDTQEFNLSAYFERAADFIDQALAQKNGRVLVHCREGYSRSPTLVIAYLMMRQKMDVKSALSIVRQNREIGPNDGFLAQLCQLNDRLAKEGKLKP
Mtb FBA inh = inhibitors of M. tuberculosis fructose-bisphosphate aldolase; P9WQA3; purified M. tuberculosis FBA, fluorescence read-out; inhibition, % at 1 µM; 2.3% of 360,000 active; in the data active means inhibition above about 27%;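 further: 0% = vehicle and 100% = reference inhibitor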
Target sequence (P9WQA3 whole entry, looked up): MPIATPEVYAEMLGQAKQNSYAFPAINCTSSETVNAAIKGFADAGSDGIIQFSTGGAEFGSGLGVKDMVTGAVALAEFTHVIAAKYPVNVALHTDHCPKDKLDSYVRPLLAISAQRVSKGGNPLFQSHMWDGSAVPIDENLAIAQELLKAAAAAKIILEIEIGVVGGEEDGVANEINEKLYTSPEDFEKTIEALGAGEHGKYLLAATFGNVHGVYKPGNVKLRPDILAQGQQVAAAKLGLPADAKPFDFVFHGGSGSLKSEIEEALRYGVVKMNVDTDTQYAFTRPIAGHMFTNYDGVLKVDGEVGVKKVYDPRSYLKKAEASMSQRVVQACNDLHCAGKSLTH
GDH-TPI inh = counter-screen for M. tuberculosis FBA inhibitors: GDH-TPI coupled enzymes; GDH-TPI coupled enzyme counterscreen, NADH absorbance; 1.2% of 360,000 active; inhibition, % at 4.8 µM; AID 588335; in the data active means inhibition above about 30%;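 further: 0% = DMSO wells and 100% = wells lacking the enzyme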
* hit, by the source's call. Compounds with a hit are over-represented: about 3.6% of the library has one in this group of screens.

Screening CCN(C(=O)COc1cc(OC)ccc1C(C)=O)C1CCS(=O)(=O)C1 (configuration not stated) returned Mtb bLac sens 1.6, Mtb hypoxia inh -5.3, Mtb FBA inh 3.3 and GDH-TPI inh 17.8.
For COc1cccc(-c2cc(C(=O)NC3CC3)c3ccccc3n2)c1 the results were Mtb bLac sens 1.4, Mtb hypoxia inh -0.4, VHR inh abs 18.5, Mtb FBA inh -1.2 and GDH-TPI inh 10.0.
`N#Cc1c(Cl)nc(N/N=C/c2ccccc2)c(Cl)c1Cl` gave Mtb bLac sens 3.1, VHR inh abs 20.9, Mtb FBA inh -0.4 and GDH-TPI inh 0.7.
O=C(NCCN1C(=O)S/C(=C/c2cccnc2)C1=O)c1cccs1 was read as Mtb bLac sens -2.9, Mtb hypoxia inh 2.4, Mtb FBA inh -0.4 and GDH-TPI inh 31.6*.
`O=C(Nc1cccc2c1CCCC2)c1ccco1` gave Mtb bLac sens 24.0, Mtb hypoxia inh 21.4, VHR inh abs -9.8, Mtb FBA inh -0.9 and GDH-TPI inh 5.6.
`CN(C(=O)CN1C(=O)S/C(=C\c2ccc(F)cc2)C1=O)C1CCS(=O)(=O)C1` (configuration not stated) gave Mtb bLac sens 0.7, Mtb hypoxia inh -4.0, VHR inh abs 9.1, Mtb FBA inh -1.7 and GDH-TPI inh 28.8.
For COc1ccccc1-c1coc2c(CN3CCN(C)CC3)c(O)ccc2c1=O the results were Mtb bLac sens -2.7, Mtb hypoxia inh -2.7, VHR inh abs -7.9, Mtb FBA inh 131.9* and GDH-TPI inh 21.9.
For CCC(=O)Nc1cc(-c2nn(C)c(=O)c3ccccc23)ccc1N1CCOCC1 the results were Mtb bLac sens -4.2, Mtb hypoxia inh 2.0, VHR inh abs 36.8, Mtb FBA inh -3.2 and GDH-TPI inh 4.3.
For O=C(/C=C/c1ccc(Cl)cc1)NC(=S)Nc1ccccc1C(=O)O the results were Mtb bLac sens -2.5, Mtb hypoxia inh 14.6, VHR inh abs 28.6, Mtb FBA inh 6.1 and GDH-TPI inh 38.0*.
`COc1cccc(Cn2c3ccc(NC(=O)CCc4ccc(F)cc4)cc3c(=O)n2C)c1` gave Mtb FBA inh 150.6* and GDH-TPI inh 3.5.
`Cc1ccc(S(=O)(=O)N2CCN(C(=O)c3cc(S(=O)(=O)N4CCOCC4)c(Cl)cc3Cl)CC2)cc1` gave Mtb hypoxia inh 28.0*, Mtb FBA inh -0.7 and GDH-TPI inh -7.5.
Screening O=C(NN=CC(c1ccccc1)c1ccccc1)c1ccccc1F returned Mtb hypoxia inh 13.1.
COc1ccccc1NC(=O)c1c(NC(=O)CCC(=O)O)sc2c1CCCCC2 was read as Mtb bLac sens -4.0, Mtb hypoxia inh -5.8, VHR inh abs -10.7, Mtb FBA inh 10.3 and GDH-TPI inh 31.2*.
`CCCn1nnnc1NCc1cccc(Cl)c1` gave Mtb bLac sens 2.8, Mtb hypoxia inh 2.7, VHR inh abs 52.8*, Mtb FBA inh 1.1 and GDH-TPI inh 4.5.
Screening C/C(=N\NC(=O)c1cccc(C)c1)c1ccc(N2CCOCC2)cc1 returned Mtb bLac sens 23.3, VHR inh abs 15.6, Mtb FBA inh 4.4 and GDH-TPI inh 34.0*.
N=c1c(C(=O)NCc2ccco2)cc2c(=O)n3ccccc3nc2n1Cc1ccccc1 was read as Mtb bLac sens -9.9, VHR inh abs 39.7, Mtb FBA inh 162.8* and GDH-TPI inh 15.4.
For C(=NN(c1ccccc1)c1ccccc1)c1ccccn1 the results were Mtb hypoxia inh -18.1.
CCCC(=O)Nc1cccc(-c2cn3cccnc3n2)c1 was read as Mtb bLac sens -8.2, Mtb hypoxia inh -8.2, VHR inh abs 13.1, Mtb FBA inh 189.2* and GDH-TPI inh 30.5.
Cc1cc2cc3c(cc2nc1SCC(=O)OC(C)C)OCCO3 was read as Mtb bLac sens 1.3, Mtb hypoxia inh 6.8, VHR inh abs 3.6, Mtb FBA inh -0.3 and GDH-TPI inh 11.8.
Screening COc1ccc(/C(O)=C\C(=O)C(=O)Nc2c(C)n(C)n(-c3ccccc3)c2=O)cc1 returned Mtb hypoxia inh -8.6.
`COc1ccc(N=CC2=C(O)CC(C)(C)CC2=O)cc1` gave Mtb bLac sens 94.7, VHR inh abs 7.2, Mtb FBA inh 0.1 and GDH-TPI inh 41.6*.
`CCc1[nH]nc(C(=O)N2CCCC(C(=O)c3cccc(OC(C)C)c3)C2)c1C` (configuration not stated) gave Mtb bLac sens -2.0, Mtb hypoxia inh -4.7, VHR inh abs 55.5*, Mtb FBA inh 163.6* and GDH-TPI inh -3.6.
COc1ccc(-c2cc(C(F)(F)F)nc(S(C)(=O)=O)n2)cc1 was read as Mtb bLac sens 96.3, Mtb hypoxia inh 1.9, VHR inh abs 9.9, Mtb FBA inh 7.1 and GDH-TPI inh 39.0*.
`OCCCCNc1cccc2ccccc12` gave Mtb bLac sens 4.2, Mtb hypoxia inh 5.0, VHR inh abs 14.2, Mtb FBA inh 161.2* and GDH-TPI inh 9.2.
Screening Cc1c(C)c2ccc(O)c(CN3CCCC3)c2oc1=O returned Mtb bLac sens -0.9, Mtb hypoxia inh -1.8, VHR inh abs -5.7, Mtb FBA inh active and GDH-TPI inh 12.4.
`CSc1ccc(C=CC(=O)c2ccc(NC(C)=O)cc2)cc1` gave Mtb hypoxia inh 4.2.
Screening O=c1c2c(O)cc(O)cc2oc2c(O)ccc(OC3OC(CO)C(O)C(O)C3O)c12 (configuration not stated) returned Mtb hypoxia inh 8.3.
Screening CN1C2=NCCN2C(=O)c2ccccc21 returned Mtb bLac sens -3.6, Mtb hypoxia inh 5.9, VHR inh abs 19.9, Mtb FBA inh 1.8 and GDH-TPI inh 12.0.
For C=CCC(CC(=O)N(CCO)Cc1ccccc1)C(=O)NC(COC(=O)C(CC=C)CC(=O)OC(C)(C)C)C(C)(C)C (configuration not stated) the results were Mtb hypoxia inh -1.6.
CN(C)c1ccc(/C=C/c2nnnn2-c2ccccc2)cc1 was read as Mtb bLac sens -4.9, Mtb hypoxia inh 6.9, VHR inh abs -4.7, Mtb FBA inh -1.1 and GDH-TPI inh 40.7*.
Screening COC(=O)c1nnn(CC(=O)NC(=O)Nc2c(C)cccc2C)c1C(=O)OC returned Mtb bLac sens -4.4, Mtb hypoxia inh 10.1, VHR inh abs -5.6, Mtb FBA inh 2.1 and GDH-TPI inh 1.8.
For Cc1ccsc1C(=O)NCc1ccccc1Cl the results were Mtb bLac sens -1.3, Mtb hypoxia inh -2.3, VHR inh abs 58.5*, Mtb FBA inh -1.6 and GDH-TPI inh 9.6.
Screening CC(C)(C)C1COC(=O)CCCC=CCC(CC(=O)NCCO)C(=O)N1 (configuration not stated) returned Mtb hypoxia inh 9.7.
For O=C(Nc1ccccc1)C1=CC(c2ccc(C(F)(F)F)cc2)CC(OCc2ccc(CO)cc2)O1 (configuration not stated) the results were Mtb hypoxia inh 20.6.
Cc1ccc(C(=O)NC(=S)Nc2ccc(-c3ccc(CO)o3)cc2)cc1 was read as Mtb bLac sens 8.2, Mtb hypoxia inh 11.8, VHR inh abs -7.5, Mtb FBA inh 1.0 and GDH-TPI inh 9.9.
For COc1cc(C=NNC(=O)c2ccc(NS(=O)(=O)c3cccs3)cc2)cc(OC)c1O the results were Mtb hypoxia inh 9.9.
`COc1cc(OC)c(C2Nc3cccc4cccc(c34)N2)c(OC)c1` gave Mtb bLac sens 6.2, Mtb hypoxia inh 3.1, VHR inh abs 53.0*, Mtb FBA inh -0.1 and GDH-TPI inh 7.1.
Screening CCN(CC)c1ccc(NC(=O)c2ccc3c(c2)OCO3)cc1 returned Mtb bLac sens -2.1, Mtb hypoxia inh -3.0, VHR inh abs 53.6*, Mtb FBA inh -0.4 and GDH-TPI inh 15.4.
`CC(C)C(NC(=O)c1ccc2c(c1)OCO2)C(=O)N/N=C/c1cccs1` (configuration not stated) gave Mtb bLac sens 9.2, VHR inh abs 1.0, Mtb FBA inh 0.3 and GDH-TPI inh 14.8.

Screening data from PubChem BioAssay.
